# Measurements: PubChem BioAssay AID504329 (Southern Research Specialized Biocontainment Screening …, 2011)
# Hit rate of the full screen: of about 340,000 compounds, about 1,000 (0.29%) were called active. Not all results are given here. Results with a measured potency or affinity are listed apart. A number with no mark means an inactive call. Cut-off read from the data, not from the text of the source: inconclusive = inhibition above about 27% without an active follow-up result; inactive = below that.
# Assay: H1N1 influenza NS1A inhibitors, functional cell based assay (AID 504329)
# Conditions: percent inhibition, at 12.5 µM, stronger effect = higher value
row,SMILES,inhibition [%]
1,CCO[C@H]1OC(C(=O)N2CCN(Cc3ccc4c(c3)OCO4)CC2)=C[C@@H](C2CCCCC2)[C@@H]1CCCO,8.35
2,CC(C)N(Cc1nc(-c2ccc(Cl)cc2)no1)Cc1nccn1C,-7.64
3,CCOC(=S)SCc1cn2cccc(C)c2n1,4.77
4,CNc1ccc(Oc2nc([N+](=O)[O-])nn2C)cc1,-2.73
5,Fc1ccc(/C=N/n2cnn(Cc3ccccc3Cl)c2=S)cc1,-7.06
6,O=C(CCCc1ccccc1)Nc1nncs1,0.92
7,O=S(=O)(NCC1COc2ccccc2O1)c1ccc2ccccc2c1 (centres undefined),1.74
8,Cn1c(/C(C#N)=C(\O)c2cccc(F)c2)nc2ccccc21,0.62
9,Cc1nc2sccn2c(=O)c1S(=O)(=O)N1CCN(c2cccc(C(F)(F)F)c2)CC1,3.59
10,COc1ccc(/C=C2/Sc3ccc(C(=O)NCCCN4CCOCC4)cc3NC2=O)cc1OC,9.94
11,CCN1CCCC1CNC(=O)c1ccc2c(c1)NC(=O)/C(=C\c1ccc(C)cc1)S2 (centres undefined),21.9
12,O=C(NCC1CCCN1S(=O)(=O)c1cccs1)c1ccccc1F (centres undefined),-4.78
13,CC(=O)Nc1ccc(S(=O)(=O)N2CCN(c3ccc(C)c(Cl)c3)CC2)cc1,-15.9
14,CN=c1c([N+](=O)[O-])nn(-c2ccc3c(c2)OCCO3)n1O,2.75
15,O=[N+]([O-])c1nn(-c2ccc3c(c2)OCCO3)n(O)c1=NC1CCCC1,15.3
16,O=[N+]([O-])c1nn(-c2ccccc2)[n+]([O-])c1N1CCN(c2ccccc2)CC1,0.82
17,O=[N+]([O-])c1nn(-c2ccc3c(c2)OCCO3)n(O)c1=NC1CCCCC1,9.84
18,C/C=C(\C)CN1CCN(c2ccccc2)CC1,-6.09
19,COc1cccc2c(Cl)c(CC=C(Cl)Cl)c(C)nc12,8.95
20,O=[N+]([O-])c1ccc(-[n+]2c(-c3ccccc3)cc(-c3ccccc3)cc2-c2ccccc2)cc1,0.94
21,CCN(CC)CC(O)Cn1c(C)c(-c2ccccc2)c2cc([N+](=O)[O-])ccc21 (centres undefined),27.4
22,CC(C)n1c2ccccc2c2cc([N+](=O)[O-])ccc21,3.2
23,O=[N+]([O-])c1ccc2c(c1)c(-c1ccccc1)nc1nncn12,-1.91
24,COc1ccc(S(=O)(=O)Nc2ccc3c(c2)C(=O)N([C@H](C)CO)C[C@H](C)[C@@H](CN(C)C(=O)Nc2ccccc2)O3)cc1,6.6

row,SMILES,inhibition [%]
1,COc1ccc(Nc2nc3c([nH]2)c(=O)[nH]c(=O)n3C)cc1,-6.85
2,O=C(CN1C(=O)NC2(CCOc3ccccc32)C1=O)NCCc1ccc(F)cc1 (centres undefined),-8.82
3,N#CCCN1CCN(C2=NC(=O)/C(=C\c3cccs3)S2)CC1,8.67
4,CCOC(=O)c1ccccc1NC(=O)/C=C/c1cc(OC)c(OC)c(OC)c1,-4.73
5,COc1cccc([C@@H]2CC=C(C(=O)O)[C@H](c3ccc(Br)cc3)N2S(=O)(=O)c2ccc(C)cc2)c1,-4.53
6,CN(N=Nc1ccc([N+](=O)[O-])cc1)c1ccccc1,8.69
7,CCCCN(C)c1ccc([N+](=O)[O-])cc1,11.8
8,Cc1ccc(CSC2=NCCN2C(=O)c2ccc([N+](=O)[O-])cc2)cc1,5.18
9,COc1ccc([C@@H]2CC=C(C(=O)O)[C@H](c3ccccc3)N2S(=O)(=O)c2ccccc2C)cc1,-3.46
10,COc1ccc(/C=N/S(=O)(=O)c2cccs2)cc1,4.61
11,COc1ccc(-c2nsc3c(SCc4ccccc4)ncnc23)cc1,-10.6
12,Cc1cc2oc(=O)cc(-c3cc4ccccc4o3)c2cc1O,-6.82
13,Cc1ccccc1-c1cc(=O)c2c(O)cccc2o1,-13.3
14,O=c1cc2oc3cc(O)c(O)cc3c(-c3ccccc3[N+](=O)[O-])c-2cc1O,20.1
15,COc1cc(-c2cc(=O)c3ccccc3o2)ccc1O,-19
16,COc1ccc(OC)c(-c2oc3ccccc3c(=O)c2O)c1,-8.28
17,O=c1cc2oc3cc(O)c(O)cc3c(-c3ccccc3O)c-2cc1O,4.83
18,COc1c(O)cc2oc(-c3ccc(O)c(O)c3)cc(=O)c2c1O,2.55
19,COc1ccc2c(=O)cc(-c3ccccc3F)oc2c1,-4.71
20,CCCC(OC(=O)CC1Sc2ccccc2NC1=O)C(=O)NCc1ccco1 (centres undefined),4.36
21,N#Cc1cc(-c2ccccc2)oc1NC(=O)c1ccccc1,0.56
22,COc1ccc(N2CCN(C(=O)c3ccc(S(=O)(=O)NCc4ccco4)cc3)CC2)cc1,6.25
23,Cc1ccc(C(=O)NNC(=O)c2ccc3ccccc3c2O)cc1,-5
24,COc1cccc(N=Nc2ccc3cccnc3c2O)c1,6.02

row,SMILES,inhibition [%]
1,Cc1ccc(N=Nc2[nH]c3ccccc3c2O)cc1,-4.85
2,COc1ccc(N=Nc2ccc3ccccc3c2)c(O)c1,25.1
3,CCOn1c(=O)c(-c2ccc(F)cc2)[n+]([O-])c2ccccc21,-9.53
4,O=C(COc1ccc(Cl)cc1)NCc1nnc(SCC(=O)Nc2ccc(F)cc2F)o1,12.3
5,O=C1N2CCSC2=NC1(Nc1nccs1)C(F)(F)F (centres undefined),-5.52
6,COC(=O)c1ccccc1S(=O)(=O)N(CCCN1CCOCC1)Cc1cccs1,18.3
7,COc1cccc(C2C(C#N)=C(N)N(N(C)C)C3=C2C(=O)CCC3)c1 (centres undefined),-18.6
8,Cc1ccc(NCc2nc3ccccc3n2C)cc1,3.76
9,Cn1c(CNc2ccccc2)nc2ccccc21,-15.8
10,Cc1cc([N+](=O)[O-])nn1CC(=O)N/N=C/c1ccccc1O,13.7
11,O=C(Cn1cnc([N+](=O)[O-])n1)N/N=C/c1cccc2ccccc12,5.61
12,O=C(CCCn1cnc([N+](=O)[O-])n1)Nc1cc(Cl)ccc1O,-2.62
13,O=C(Cn1cnc([N+](=O)[O-])n1)N/N=C/c1cccc(Cl)c1,-19.4
14,COc1ccccc1/C=N/NC(=O)Cn1cnc([N+](=O)[O-])n1,2.27
15,Cc1ccccc1/C=N/NC(=O)Cn1cnc([N+](=O)[O-])n1,0.54
16,O=C(Cn1cnc([N+](=O)[O-])n1)N/N=C/c1ccc2ccccc2c1,-2.51
17,Cc1cc([N+](=O)[O-])nn1Cc1ccc(C(=O)N/N=C/c2ccc(O)cc2O)cc1,2.59
18,CCN(CC)S(=O)(=O)c1ccc(Cl)c(NC(=O)COc2ccc3c(C)cc(=O)oc3c2)c1,15.6
19,CC(=O)c1cccc(NC(=O)CSc2ccc(-c3sc(C)nc3C)nn2)c1,-5.12
20,Cc1ccccc1NC(=O)/C(C#N)=C/c1ccc[nH]1,-10.5
21,COC(=O)c1ccc(N2CCN(C)CC2)c(NC(=O)COc2ccccc2)c1,4.25
22,COc1ccc(-c2noc(Cn3cc(S(=O)(=O)N4CCCC4)ccc3=O)n2)cc1,-10.2
23,Cc1ccc(/C=N/n2c(-c3ccc(Cl)cc3)n[nH]c2=S)o1,2.1
24,Cc1cc(OCC(=O)N2CCC(C(=O)O)CC2)c2c3c(c(=O)oc2c1)CCC3,-2.02

row,SMILES,inhibition [%]
1,O=C(c1c(F)cccc1F)N1CCN(c2cccc(C(F)(F)F)c2)CC1,-9.64
2,Nc1nc(-c2ccccc2)c(N=Nc2cccnc2)s1,18
3,Nc1ccc(N=Nc2ccccc2Cl)c(N)n1,26.8
4,Nc1nc(-c2ccccc2)c(N=Nc2ccc(Cl)cc2)s1,11.4
5,Nc1nc(-c2ccccc2)c(-c2ccccc2)s1,4.73
6,C=C(C)COc1ccc(-c2[nH]ncc2-c2ccc(OC)cc2)c(O)c1,9.07
7,CC(=O)c1sc(NC(=O)C2CCCN2S(=O)(=O)c2ccccc2F)nc1C (centres undefined),-3.2
8,COc1cc(C)ccc1OCCCOc1c(Cl)cccc1Cl,-6.86
9,CC(C)c1ccc(/C=C2\CC/C(=C\C=N\N(C)C)C2=O)cc1,2.58
10,CN(C)/N=C/C=C1\CC/C(=C\c2ccc(Br)cc2)C1=O,5.12
11,O=C(Nc1sc2c(c1C(=O)N1CCOCC1)CCCCC2)c1cccnc1,1.63
12,COc1cccc(/C=N/NC(=O)Cn2ccnc2C)c1,-3.78
13,Cc1nccn1CC(=O)N/N=C/c1cccs1,-26.6
14,Cc1nccn1CC(=O)N/N=C/c1cccc(O)c1,-4.69
15,Cc1nccn1CC(=O)N/N=C/c1c[nH]c2ccccc12,-1.01
16,COc1ccc(/C=N/N=C2/NC(=O)C(c3ccccc3)(c3ccccc3)S2)cc1,9.74
17,Cc1cccc(OCc2nnc(SCC(=O)Nc3cccc(C(=O)N4CCOCC4)c3)n2C)c1,-2.72
18,CN(CC(=O)Nc1ccccc1Br)C(=O)COc1cccc2c1OC(C)(C)C2,-2.61
19,Cc1cc(OCC(=O)N(C)C2CCCCC2)ccc1Cl,1.86
20,COc1ccc(C2CC(c3cccs3)=NN2C(=O)CSc2nc(=O)n3ccccc3n2)cc1 (centres undefined),-0.56
21,Cc1ccc(NC(=O)CN2C(=O)CN=C(c3ccccc3)c3cc(Cl)ccc32)cc1,24.3
22,CN(C)c1ccc(NC(=O)CN2C(=O)CN=C(c3ccccc3)c3ccccc32)cc1,-10.1
